Among all 47,000 compounds or so, about 3,100 (6.6%) were called active. The sample holds actives, similar compounds and a random draw of the others, so the mix is not that of the screen. Values without a mark were called inactive. Cut-off read from the data, not from the text of the source: active = inhibition above about 30%; inactive = the rest.
molecular target: Ubiquitin carboxyl-terminal hydrolase 17-like protein 5 (Homo sapiens) (UniProt A8MUK1); experiment: inhibitors of human USP17 deubiquitinase (AID 1645855); settings: purified USP17, Ub-rhodamine cleavage fluorescence, 3 h; at 50 µM; stronger effect = higher value
Sequence (A8MUK1 whole entry, looked up): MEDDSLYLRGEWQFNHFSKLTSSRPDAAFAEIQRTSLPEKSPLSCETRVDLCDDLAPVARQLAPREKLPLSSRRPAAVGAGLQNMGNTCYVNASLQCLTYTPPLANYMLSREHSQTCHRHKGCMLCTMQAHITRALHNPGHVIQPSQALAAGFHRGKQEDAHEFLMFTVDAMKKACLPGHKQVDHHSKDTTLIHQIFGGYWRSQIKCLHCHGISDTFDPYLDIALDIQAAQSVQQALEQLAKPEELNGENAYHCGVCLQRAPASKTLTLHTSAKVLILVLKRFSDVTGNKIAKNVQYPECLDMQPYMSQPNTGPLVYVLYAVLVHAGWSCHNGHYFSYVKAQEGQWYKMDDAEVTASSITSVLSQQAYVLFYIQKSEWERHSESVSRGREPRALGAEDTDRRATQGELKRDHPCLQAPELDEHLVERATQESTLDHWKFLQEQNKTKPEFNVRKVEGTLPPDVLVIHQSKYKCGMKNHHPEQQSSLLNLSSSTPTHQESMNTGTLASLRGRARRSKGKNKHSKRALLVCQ

Row | SMILES | inhibition
1 | c1ccc(-c2ccc(NCc3ccc4c(c3)OCO4)nn2)cc1 | 71.6% (active)
2 | CC(C)n1ncc2[nH]c(C3CCCN(C(=O)Nc4ccc(F)cc4)C3)nc21 (centres undefined) | -4.82%
3 | CCOc1ncccc1C(=O)NNC(=O)c1cn(-c2ccccc2)nc1-c1ccccc1 | 2.51%
4 | CN(C)C(=O)c1cccnc1-c1nc2ccccc2s1 | 9.06%
5 | COc1ccc(CCC(=O)Nc2ccc3nc(N4CCOCC4)cc(C)c3c2)cc1 | 33.3% (active)
6 | O=C(c1ccco1)[C@@H]1[C@@H]2C(=O)N(c3cccc([N+](=O)[O-])c3)C(=O)[C@@H]2C2c3ccccc3C=CN21 (some centres undefined) | -7.36%
7 | CN1CC(=O)N(C2CCCNC2)Cc2c(NC3CCc4ccccc43)ncnc21 (centres undefined) | 50.3% (active)
8 | CC(=O)N1CC[C@H]2COC(=O)N(Cc3ccccc3)[C@@H]2C1 | 5.56%
9 | COc1cccc(NC(=O)N2CC[C@H]3N(C)CC[C@@]3(C(=O)N3CCCC3)CC2)c1 | -21.3%
10 | Cc1sc(NC(=O)c2ccccn2)nc1-c1ccc2c(c1)CCN2C(=O)C(C)C | -11.3%
11 | Cc1noc(C)c1CC(=O)Nc1cccc(-c2nc3ccccc3[nH]2)c1 | 0.008%
12 | O=C(OCc1ccccc1F)c1cc(-c2ccccc2)nc2ccccc12 | 7.27%
13 | Cc1cc(-c2cncnc2-c2ccc(CNC(=O)Cc3ccccc3C)cc2)on1 | 18.8%
14 | CC(=O)Nc1ccc(S(=O)(=O)NCc2ccc(C(=O)NCc3ccc(C)cc3)cc2)cc1 | 52.9% (active)
15 | O=C1CCC(=O)N(O)CCCCCNC(=O)CCC(=O)N(O)CCCCCNC(=O)CCC(=O)N(O)CCCCCN1 | 23.5%
16 | COc1ccccc1C(=O)Nc1cccn2nc(C3CCC3)nc12 | 2.42%
17 | Cc1cc(Nc2ccc(C(=O)NCC(C)C)cc2)n2nc(-c3cccnc3)nc2n1 | -7.54%
18 | Cc1nc(Nc2ncccn2)cc(C2CCCN2S(C)(=O)=O)n1 (centres undefined) | 0.142%
19 | COCCn1c(=O)[nH]c2cc(C(=O)NCc3ccc(Cl)cc3)ccc2c1=O | 0.361%
20 | CCc1cccc(C)c1NC(=O)C1=Cc2cc(OC)ccc2OC1 | -6.4%
21 | CCCNC(=O)c1nn(-c2ccc(F)cc2)c2c1CCCCC2 | 3.82%
22 | CC1CCCN(C(=O)c2cc(S(=O)(=O)N3CCCCC3)ccc2Cl)C1 (centres undefined) | -1.66%
23 | O=c1c2ccccc2n(Cc2ccccc2Cl)c(=O)n1Cc1ccco1 | -8.56%
24 | O=C(CNC(c1ccccc1)c1ccccc1)Nc1ccc(F)cc1 | 3.76%
